# Results published in the supplement of paper PMC3334620.
# The full ranking holds about 33,000 sequences; the median of “E-score (-0.5 to 0.5)” is about -0.04, and the highest 2% start at about 0.36. This excerpt belongs to a sample that is enriched for the highest values.
# Molecular target: T1, Hmlalpha2 (UniProt P0CY09)
# T1 sequence: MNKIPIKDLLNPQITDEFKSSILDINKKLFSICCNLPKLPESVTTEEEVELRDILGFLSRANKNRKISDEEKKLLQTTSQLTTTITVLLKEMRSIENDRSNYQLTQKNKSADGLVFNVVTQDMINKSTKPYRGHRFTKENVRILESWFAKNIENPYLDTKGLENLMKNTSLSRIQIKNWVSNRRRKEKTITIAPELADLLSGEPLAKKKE
# Test: PBM E-score (8-mer binding enrichment) (E-score (-0.5 to 0.5)); higher = stronger / more preferred TF binding
# Conditions: protein concentration: 200 nM; construct: GST-full length
# Description: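 Universal 'all 10-mer' protein binding microarrays (Agilent AMADID 015681) probed with GST-tagged S. cerevisiae TFs (full-length or DBD) made by in vitro transcription/translation (PURExpress), about 100-200 nM. Bound TF was detected with fluorescent anti-GST. Each ungapped 8-mer (which stands for itself and its reverse complement) is scored by the PBM enrichment score (E-score), a modified Wilcoxon-Mann-Whitney statistic from -0.5 to +0.5, computed with the Universal PBM Analysis Suite. Scale: above 0.35 generally sequence-specific binding.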
row,Sequence,PBM E-score
1,AGAGTGCC,-0.257
2,GTGGGACA,-0.0285
3,ACGTGTGC,0.172
4,AAGTAAGA,0.0354
5,CCACACCA,0.0331
6,AGTGGATG,-0.0671
7,CACCTATC,-0.0688
8,TTCACGAA,0.019
9,GATTACAC,0.483
10,CTATACAG,0.0549
11,ATGCGTAG,0.214
12,GCTGTTAC,-0.0161
13,AGTACACT,0.074
14,GACACGAA,0.2
15,ATGTATGA,0.296
16,CACATATA,0.311
17,ATCCTAAT,-0.0163
18,TACATAGA,0.427
19,GACATGAC,0.29
20,AATACAAG,0.386
21,CACATAGA,0.0951
22,AATAACAA,0.267
23,GCATGGCC,-0.0405
24,AGCGGGGA,-0.24
25,CTGTTAAG,0.255
26,ATTTACAA,0.453

row,Sequence,PBM E-score
1,ATATACAA,0.343
2,ACTTTACT,0.109
3,AAGTAGGC,-0.0798
4,GAATTAGC,-0.0766
5,TATTTACA,0.463
6,AGCGCGTA,0.388
7,AGAGGTCC,-0.273
8,CACATGTA,0.416
9,ACACGTCG,0.302
10,GTATGTAA,0.477
11,CCTACACC,-0.00672
12,TAATGTAA,0.431
13,ACGTAATA,0.431
14,CTGAATTC,0.0173
15,TCCCAGGA,-0.361
16,GAGTAGAA,0.147
17,CAGTGTTA,0.212
18,AACGATCT,-0.0798
19,ATGCTGCA,0.0587
20,ACTCTCCT,-0.223
21,ATATCTCG,-0.151
22,TGCCTCCA,-0.233
23,ACTTAGAT,0.132
24,AGTAAACA,0.337
25,TCTTGTAA,0.439
26,TACACGTA,0.428

row,Sequence,PBM E-score
1,ATATGTAA,0.416
2,CTTATACA,0.252
3,ACATGGAG,0.262
4,CCTGGACC,-0.0273
5,AGGTAAGA,-0.0177
6,GACCTCGC,-0.148
7,GTTATGCA,0.00491
8,AACTACAC,0.42
9,ATATGTTG,0.346
10,GAAATACA,0.346
11,AGAGCGGG,-0.166
12,CGGTTACG,0.0305
13,CTATGTAC,0.401
14,AACTCTTG,-0.084
15,TCTACAAA,0.252
16,ATATAGGA,0.0657
17,GCTAGCGA,-0.117
18,ATTACAAA,0.414
19,AAACGACT,-0.0906
20,CCAACACC,-0.206
21,GCATGCTA,0.00271
22,GATTAAGA,0.0797
23,ACGTAAGT,0.216
24,AAACCGAG,-0.204
25,ATTACAAG,0.466
26,ACACGTAC,0.347

row,Sequence,PBM E-score
1,ACGTCCCT,0.163
2,ACAAGCGA,0.112
3,GCTATGTA,0.426
4,TATCCTCA,-0.113
5,GCGTGTGA,0.284
6,AGGAAAGC,-0.203
7,CTATTACC,-0.0498
8,GCGTGTTA,0.46
9,CCAAGTCC,-0.309
10,ACACGTTA,0.408
11,TTCTTCAA,0.0864
12,AGTGTTCG,0.089
13,ACCTCTTC,-0.0525
14,AGGCATTC,-0.265
15,CATAACAA,0.323
16,CTATTAGA,-0.0387
17,AACCATGT,0.368
18,ACAGTAAG,0.064
19,CTCCAGGC,-0.185
20,CTTCGGCA,-0.198
21,GTATGTGA,0.199
22,TGATGTAA,0.389
23,CTATGTTA,0.414
24,CACCGGCG,-0.12
25,ACACGACC,0.396
26,TCAGAACA,0.196

row,Sequence,PBM E-score
1,ACAATTCT,0.156
2,ACATGTTA,0.461
3,ACATGACC,0.38
4,CCCGGTGA,-0.242
5,GCGACTCA,-0.134
6,GTATTACA,0.403
7,ACGAGGAA,0.0596
8,ACTACATC,0.275
9,ACTACGTG,0.144
10,AGGCGATG,-0.128
11,ACAACATA,0.382
12,AACACAGG,0.247
13,CCATGACC,-0.348
14,GAGGTCTA,-0.0189
15,AATACGCC,0.0351
16,ATGTTTTA,0.422
17,CCGTAAAC,0.199
18,GCATGCGA,0.0698
19,CCAAGTGC,-0.171
20,AACACGAC,0.424
21,AATACAAA,0.363
22,AGAGTGTA,0.0904
23,CTTTTGCA,0.105
24,ACTATCTG,-0.156
25,GGTTAAAA,0.28
26,AACCATGA,0.149

row,Sequence,PBM E-score
1,AACTACAA,0.242
2,GGATTACC,-0.00329
3,GGGCCAAA,-0.124
4,GTTGGCGA,-0.0755
5,AATCTGAA,0.102
6,AAAACATT,0.242
7,AAGTGTAC,0.0982
8,CGCGTAAC,0.342
9,AGTACATC,0.233
10,GGTTAACC,-0.142
11,GTCGCGTA,0.414
12,CCGTTTAG,-0.0825
13,GTTAACCA,0.285
14,GTGTAATA,0.456
15,GTGTATGA,0.262
16,GAATGTCA,0.0786
17,AAATGCAG,-0.012
18,CCGGACCG,-0.303
19,ACATGGTA,0.397
20,CTTTTACA,0.453
21,TTACCCAA,0.02
22,GAAATAGC,-0.0263
23,GTATTATA,0.318
24,GTTGTGGA,0.0527
25,ACTCTACT,0.0373
26,AGTCTAGG,-0.15

row,Sequence,PBM E-score
1,CACATGCG,0.141
2,AGGTCTGG,-0.101
3,CAACTAAA,0.176
4,ACACAACT,0.317
5,AGGTGTTG,-0.053
6,AGTACACC,0.115
7,CCAAAAGG,-0.136
8,GACAACAC,0.319
9,ACAACACC,0.182
10,ATGTCATC,0.0953
11,AGATACAA,0.276
12,AGTGTTAC,0.221
13,AGCATGAA,0.0173
14,AACATGAT,0.439
15,AGTTCTCA,0.0389
16,ATTACGTG,0.452
17,ACGTGTCG,0.308
18,ACCACGAC,-0.0364
19,AAAGAGCT,-0.0941
20,ACATAACT,0.325
